High-throughput results: PubChem BioAssay, National Center for Advancing Translational Sciences (NCATS)
ELG1 DNA repair: inhibitors of ELG1-dependent DNA repair in HEK293T cells; 330,000 tested, 2.3% active; Potency, µM (highest dose often 46.1 µM), for the others: at the top dose activity change, negative = inhibition, usual class: inhibitors; HEK293T ELG1-luciferase reporter, luminescence, 16 h; DNA damage induced by 5-fluorouridine; also: nearly all actives have a fitted effect of over 55% in size
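Reporter activity after DNA damage by 5-fluorouridine is monitored. Compound-treated cells incubate 16 hr at 37 °C, then ONE-Glo is added for 30 min before luminescence reading.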
TDP1 cell CPT: growth inhibition of DT40 Tdp1-/-;hTDP1 cells with camptothecin (screen for TDP1 inhibitors) | chicken DT40 Tdp1-/-;hTDP1 cells + 20 nM CPT, ATP luminescence, 48 h | Potency, µM (highest dose often 46.2 µM), without a hit: at the top dose activity change, negative = growth inhibition, actives largely listed as inhibitors | 420,000 tested, 12% active | AID 686979; also: nearly all actives have a fitted effect of over 55% in size
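Chicken DT40 Tdp1-/- cells complemented with human TDP1, 400 cells/well, exposed to compounds plus 20 nM camptothecin for at least 48 h at 37 C; viability read as ATP content by CellTiter-Glo luminescence.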
VP16 counter: Gal4-VP16 reporter inhibition counter-screen. Drosophila S2 Gal4-VP16 UAS-luciferase, luminescence, 20 h. 310,000 tested, 3.5% active. AID 2546. Potency, µM (titrated, usually from 53.6 µM), inactives show at the highest dose activity, negative = inhibition, hits mostly inhibitors;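 also: Gal4-VP16 expression switched on by copper sulfate through the metallothionein promoter; nearly all actives have a fitted effect of over 50% in size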
ALOX12 inh: inhibitors of human 12S-lipoxygenase ALOX12; P18054; purified 12hLO, xylenol orange hydroperoxide absorbance; Potency, µM (doses to about 108 µM), for inactives: at the top dose activity change, negative = inhibition, actives largely listed as inhibitors; 580,000 tested, 1.1% active
Target sequence (P18054 whole entry, looked up): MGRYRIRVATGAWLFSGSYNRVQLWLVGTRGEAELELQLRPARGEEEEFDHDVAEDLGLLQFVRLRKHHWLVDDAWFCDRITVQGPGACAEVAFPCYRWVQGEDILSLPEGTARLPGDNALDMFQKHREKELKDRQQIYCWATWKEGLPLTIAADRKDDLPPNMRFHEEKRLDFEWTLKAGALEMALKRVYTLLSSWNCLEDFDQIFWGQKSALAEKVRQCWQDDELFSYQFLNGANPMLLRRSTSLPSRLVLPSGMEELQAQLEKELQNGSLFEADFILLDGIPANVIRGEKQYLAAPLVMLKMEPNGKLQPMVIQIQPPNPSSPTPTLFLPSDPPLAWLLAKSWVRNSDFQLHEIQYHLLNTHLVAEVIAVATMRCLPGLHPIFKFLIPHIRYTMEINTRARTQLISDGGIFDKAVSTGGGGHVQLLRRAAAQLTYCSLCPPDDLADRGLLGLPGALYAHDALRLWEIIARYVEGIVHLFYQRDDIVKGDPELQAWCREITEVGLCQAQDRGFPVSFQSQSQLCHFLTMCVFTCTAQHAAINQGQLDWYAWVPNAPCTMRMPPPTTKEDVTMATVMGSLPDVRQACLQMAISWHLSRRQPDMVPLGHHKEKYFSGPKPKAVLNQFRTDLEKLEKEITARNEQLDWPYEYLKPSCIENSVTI
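Purified human 12hLO (150 nM final) in 25 mM Hepes, 0.01% Triton X-100, pH 7.0 was preincubated 15 min at room temperature with compound. Then 40 uM arachidonic acid was added, 30 min. Hydroperoxide was read by Fe-XO absorbance ratio 573/405 nm.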
RORgamma inh: inhibitors of mouse ROR gamma transcriptional activity; P51450; Drosophila S2 Gal4-RORgamma UAS-luciferase reporter, 20 h; Potency, µM (doses to about 53.6 µM), for inactives: at the top dose activity change, negative = inhibition, most hits filed as inhibitors; 310,000 tested, 5.4% active; also: nearly all actives have a fitted effect of over 60% in size
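Using a luciferase readout, inhibitors were identified by reduced reporter activity in Drosophila cells coexpressing a copper-inducible Gal4–ROR gamma fusion and UAS-driven Photinus luciferase, incubated 20 hr after 700 uM copper sulfate.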
DT40 TDP1 no CPT: qHTS for Inhibitors of human tyrosyl-DNA phosphodiesterase 1 (TDP1): qHTS in cells in absence of CPT; DT40 Tdp1-/- hTDP1 cells, no CPT, ATP luminescence, 48 h; AID 686978, 2013; 420,000 tested, 15% active; Potency, µM (highest dose often 46.2 µM), without a hit: at the highest dose activity change, negative = growth inhibition, actives largely listed as inhibitors; also: nearly all actives have a fitted effect of over 55% in size
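Growth of hTDP1-complemented DT40 Tdp1-knockout cells is measured by ATP luminescence after at least 48 hr compound exposure at 37 °C, with DMSO substituting for the 20 nM CPT used in the parallel screen.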
* hit, by the source's call; [ ] = remark or other dose. Shown are actives, neighbours in structure and some others; about 15% of the full set was active somewhere. Calls follow the shape of the dose curve; as a rule, active = well fitted curve in the direction sought with a large enough effect; inconclusive = small, poorly fitted or top-dose-only effect, or another doubt; inactive = no such curve, though single readings can be large; an effect the other way counts as inactive or inconclusive. % is scaled to controls: 0 for no effect and ±100 for the full control effect; potency is read from the fitted curve at half-maximal effect.

Cc1cc(OCCN2CCOCC2)c(C)c2c1CC[C@@H]([C@H](C)C(=O)N1CCOCC1)C2 was read as ALOX12 inh 57.2%[176 µM].
Cc1ccc(C)c(CN2C(=O)c3ccccc3S(=O)(=O)c3ccc(C(=O)N4CCc5ccccc54)cc32)c1 was read as TDP1 cell CPT 5.8µM*, ALOX12 inh -12.9% and DT40 TDP1 no CPT 5.8µM*.
Screening O=C(NCC1CCCO1)c1cccc(Oc2ccc([N+](=O)[O-])cc2Cl)c1 (stereo not drawn) returned ELG1 DNA repair inconclusive, TDP1 cell CPT inconclusive, VP16 counter -29.1%, ALOX12 inh -9.5%, RORgamma inh 17.0% and DT40 TDP1 no CPT 20.6µM*.
For Cc1cc(C)cc(NC(=O)CS(=O)(=O)Cc2nc(-c3ccccc3C)oc2C)c1 the results were ALOX12 inh 11.1%.
Screening CC1CCCCN1C(=O)CSc1nnc(-c2ccco2)o1 (stereo not drawn) returned ELG1 DNA repair inconclusive, TDP1 cell CPT -6.8%, VP16 counter inconclusive, ALOX12 inh -8.0%, RORgamma inh -11.3% and DT40 TDP1 no CPT -16.8%.
O=C(NCCc1ccc(Cl)cc1)c1cccn1-c1nnc(N2CCCC2)s1 was read as TDP1 cell CPT 23.1µM*, ALOX12 inh -28.1% and DT40 TDP1 no CPT inconclusive.
`COc1ccc(-c2cc(=O)oc3cc(OCC(=O)Nc4ccccn4)ccc23)cc1` gave ELG1 DNA repair inconclusive, TDP1 cell CPT 16.4µM*, VP16 counter -17.2%, ALOX12 inh 0.9%, RORgamma inh 3.4% and DT40 TDP1 no CPT inconclusive.
COc1ccc(CNC(=O)C(=O)Nc2cccc(C)c2)cc1 was read as ALOX12 inh -27.1%.
`COc1ccc(N2CCC(CNC(=O)Nc3cccc(OC)c3)C2)cc1` (stereo not drawn) gave ELG1 DNA repair -24.2%, TDP1 cell CPT inconclusive, VP16 counter 15.8%, ALOX12 inh inconclusive, RORgamma inh 18.4% and DT40 TDP1 no CPT inconclusive.
`CC(C)C(C)NC(=O)COc1ccc([N+](=O)[O-])cc1Cl` (stereo not drawn) gave ELG1 DNA repair 0.3%, TDP1 cell CPT 8.2µM*, VP16 counter 2.7%, ALOX12 inh -11.0%, RORgamma inh inconclusive and DT40 TDP1 no CPT inconclusive.
COc1ccc(Cc2nnc(SCC(=O)Nc3c(C)cccc3C)[nH]c2=O)cc1 was read as ELG1 DNA repair -8.7%, TDP1 cell CPT inconclusive, ALOX12 inh inconclusive and DT40 TDP1 no CPT 9.2µM*.
`CC(C)(C)NC(=O)CNC(=O)C1CCCN1S(=O)(=O)c1ccc(Cl)s1` (stereo not drawn) gave ALOX12 inh 41.8%.
Screening CCOC(=O)C1=C(COC(=O)COc2ccc(C(C)=O)cc2)NC(=O)NC1C (stereo not drawn) returned ELG1 DNA repair 3.4%, TDP1 cell CPT -17.2%, ALOX12 inh 3.2% and DT40 TDP1 no CPT -22.3%.
CCOc1ccc2c(c1)c(=O)c(C(=O)c1ccccc1)cn2Cc1ccccc1F was read as TDP1 cell CPT inconclusive, ALOX12 inh -13.5% and DT40 TDP1 no CPT 20.6µM*.
O=C(N/N=C/c1ccc(Sc2nc3ccccc3[nH]2)o1)c1ccncc1 was read as ELG1 DNA repair -11.4%, TDP1 cell CPT inconclusive, VP16 counter 0.2%, ALOX12 inh 11.7%, RORgamma inh 0.3% and DT40 TDP1 no CPT inconclusive.
Screening C/C(=C\c1ccccc1)CN1CCC2(CC1)Cc1ccccc1CNC2=O returned ALOX12 inh 2.7%[6.33 µM].
COc1cc(C2CC(=O)N3CN(c4cccc(Cl)c4)CSC3=C2C#N)ccc1O (stereo not drawn) was read as ALOX12 inh 17.8µM*.
CC(C)=CCOc1ccc([C@@H]2COc3c(ccc4c3C=CC(C)(C)O4)C2)c(O)c1 was read as TDP1 cell CPT 16.4µM*, ALOX12 inh -14.4% and DT40 TDP1 no CPT 20.6µM*.
For COc1ccc(N2CCN(C(=O)CCc3nnc4ccc(N5CCC(C)CC5)nn34)CC2)cc1 the results were ELG1 DNA repair -8.9%, TDP1 cell CPT 18.4µM*, VP16 counter 2.6%, ALOX12 inh -9.9%, RORgamma inh -2.9% and DT40 TDP1 no CPT 18.4µM*.
For O=C(Nc1ccc(Cl)cc1C(F)(F)F)C(Sc1nnc(-c2cccs2)o1)c1ccccc1 (stereo not drawn) the results were ELG1 DNA repair -21.7%, TDP1 cell CPT inconclusive, VP16 counter 2.4%, ALOX12 inh -24.1%, RORgamma inh -27.1% and DT40 TDP1 no CPT 20.6µM*.
Cc1cccc(-c2nc(Cn3c(-c4ccccc4)nc(C)c(CCO)c3=O)c(C)o2)c1 was read as ALOX12 inh 12.1%.
O=C(Nc1ccc(F)c(F)c1)c1oc2ccccc2c1NC(=O)C1CCCO1 (stereo not drawn) was read as ELG1 DNA repair -7.5%, TDP1 cell CPT inconclusive, VP16 counter inconclusive, ALOX12 inh -12.7%, RORgamma inh 28.3% and DT40 TDP1 no CPT 5.17µM*.
Screening CCC1CCCCN1C(=O)c1cc(COc2ccc3ncccc3c2)on1 (stereo not drawn) returned ELG1 DNA repair inconclusive, TDP1 cell CPT 1.84µM*, VP16 counter 2.82µM*, ALOX12 inh 2.9%, RORgamma inh inconclusive and DT40 TDP1 no CPT 1.03µM*.
For COC(=O)c1ccc(C23CC4(C2)[C@H](CN(Cc2ccc(C(F)(F)F)cc2)[C@@H]4c2ccccc2)C3c2ccccc2)cc1 (stereo partly drawn) the results were ELG1 DNA repair -4.6%, TDP1 cell CPT 7.31µM*, VP16 counter -5.3%, RORgamma inh -12.0% and DT40 TDP1 no CPT 4.11µM*.
`CCOc1ccc(/C=N/n2c(C)nc3ccccc3c2=O)cc1` gave ELG1 DNA repair inconclusive, TDP1 cell CPT -5.0%, VP16 counter -6.5%, RORgamma inh 32.3% and DT40 TDP1 no CPT 1.0%.
